From PubChem BioAssay
Polio RdRp inh = poliovirus RNA polymerase inhibition | P03300 | poliovirus polymerase elongation, fluorescence polarization; stronger effect = lower value | % elongation, % (compound at 16.7 µg/mL) | actives 0.66% (n = 150,000); in the data active = % elongation below about 90%
Target sequence (P03300 1749-2209 limits assumed): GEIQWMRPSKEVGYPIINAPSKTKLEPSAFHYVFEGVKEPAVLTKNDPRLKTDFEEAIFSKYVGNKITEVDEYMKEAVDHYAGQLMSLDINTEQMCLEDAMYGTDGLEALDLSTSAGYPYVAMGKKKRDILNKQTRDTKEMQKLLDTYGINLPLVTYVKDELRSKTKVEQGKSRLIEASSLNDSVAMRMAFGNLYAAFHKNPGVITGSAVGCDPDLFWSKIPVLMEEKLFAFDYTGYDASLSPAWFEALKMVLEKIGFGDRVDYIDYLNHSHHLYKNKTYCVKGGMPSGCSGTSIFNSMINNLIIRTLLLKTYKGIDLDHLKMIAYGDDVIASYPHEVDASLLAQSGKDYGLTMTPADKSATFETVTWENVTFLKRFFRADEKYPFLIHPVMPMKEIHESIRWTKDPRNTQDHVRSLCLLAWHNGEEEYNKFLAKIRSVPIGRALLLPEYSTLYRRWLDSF
Mtb MenB inh = Mtb MenB enzyme inhibition. inhibition, % (no concentration beside the values). P9WNP5. MenB enzyme assay, absorbance read-out. actives 0.43% (n = 100,000). AID 540299; in the data active = inhibition above about 21%, passing the limit was not always enough
Mtb MbtI inh = MbtI salicylate synthase inhibition | P9WFX0 | purified MbtI enzyme, fluorescence intensity read-out | inhibition, % (no concentration beside the values) | actives 0.89% (n = 100,000) | AID 493033; in the data active = inhibition mostly above about 56%, no sharp cut-off; inactive = mostly below about 77%
Numbers without * were called inactive; nt = no result shown; ! = not active in a repeat. Only some compounds are listed: those with a hit (about 1.4% of all), similar ones and a draw of the others.

SMILES	Polio RdRp inh	Mtb MenB inh	Mtb MbtI inh
Cc1cc2nc(NCc3ccccn3)c3ccccc3n2n1	102	10	105
CSC1=C(C#N)C2(CCCC2)C(C#N)C(=O)N1 (centres undefined)	105	nt	-12
CC1CCc2c(sc(NC(=O)CN3C(=O)CCC3=O)c2C(N)=O)C1 (centres undefined)	101	-13	4
CCOc1nc(NCCO)nc(NCCC2=CCCCC2)n1	101	15	5
CC1(C)c2sc(=O)[nH]c2SC2C(=O)N(c3ccc(Br)cc3)C(=O)C21 (centres undefined)	100	-8	-10
Cc1ccccc1C(=O)NN1C(=O)c2ccccc2C1=O	101	33*	-1
CCCCNS(=O)(=O)c1ccc2[nH]c(=S)[nH]c2c1	88*	-23	87
N#Cc1ccc(OCC(F)(F)C(F)F)cc1C#N	99	16	16
CC1CC(C)CN(C(=O)COC(=O)c2ccc(Cl)cc2)C1 (centres undefined)	101	-2	-6
COc1ccccc1N1C(=O)C=CC1=O	98	nt	98*
NC(=S)Nc1ccc(S(N)(=O)=O)cc1	101	-15	nt
O=C(CSc1cccc[n+]1[O-])NCC1CCCCC1	105	-8	-2
Oc1ccc(NCc2ccc(Br)cc2)cc1	102	5	20
CCN(CC)S(=O)(=O)c1cccc(-n2sc3ccccc3c2=O)c1	108	-19	100*
O=C(O)c1cc(O)[nH]c(=O)c1	79	-57	102
Cc1cccc(NC(=O)c2nc(S(C)(=O)=O)ncc2Cl)c1	103	nt	nt
O=C(O)CN=C1NC2(CCCC2)Cc2ccccc21	100	34*	-1
Clc1ccc(OCCN2CCCC2)c2ccccc12	103	-29	151
Cc1c(C(=O)N(Cc2cccs2)C2CCCC2)sc2nc3n(c(=O)c12)CCCCC3	101	-13	0
Cc1cccc(N2C(=O)CC(Sc3nccc(C)n3)C2=O)c1 (centres undefined)	101	4	63*
O=C(c1cccnc1Nc1ccccc1F)N1CCCCC1	100	39*	8
N#CC1=C(SCc2ccccc2)SC(c2ccc(C(=O)O)cc2)NC1=O (centres undefined)	86*	25	9
CC(C)Cn1cc(NC(=O)NCC2CCCO2)c2ccccc2c1=O (centres undefined)	96	-1	128
Cc1cc(C(=O)CSc2ccc(S(=O)(=O)N3CCN(C)CC3)cn2)c(C)n1C1CC1	103	-31	-8
COc1ccc(S(=O)(=O)c2cn(Cc3ccccc3)c3ccc(OC)cc3c2=O)cc1	102	nt	nt
SMILES	Polio RdRp inh	Mtb MenB inh	Mtb MbtI inh
NC(=S)N/N=C/c1ccc(N2CCOCC2)s1	81	-266	89*
Cc1cc(C(=O)Sc2ccc(Cl)cc2)nn1C(C)(C)C	98	-6	-8
Cc1nn(-c2ccccc2)c(Cl)c1C1N2CCCN1CC2 (centres undefined)	102	33*	3
CC(C)N(Cc1nc2ccccc2c(=O)[nH]1)C(=O)c1cc(C2CC2)nn1-c1ccccc1	102	-17	-2
CCN(CC)S(=O)(=O)c1ccccc1	100	2	-7
COC(=O)c1c(-c2cccs2)csc1NC(=O)c1ccc(OC)c(OC)c1	69*	nt	nt
COc1cc(NC(=O)C(C)(C)C)ccc1Br	102	12	-2
Cc1ccc(CC(=S)N2CCOCC2)cc1	96	2	69*
Cc1ccc(O)c(-c2ccnc3cc(-c4ccc(Cl)cc4)nn23)c1	106	nt	nt
O=C(O)c1ccc(Nc2cnn(C34CC5CC(CC(C5)C3)C4)c(=O)c2Cl)cc1	97	-4	3
OC1CCCN(CC(O)COc2c(Cl)cccc2Cl)C1 (centres undefined)	100	3	-13
CC1CCCC(C)N1CCNC(=O)c1cn(C(C)c2ccccc2F)nn1 (centres undefined)	101	18	-6
COc1cccc(CNC(=O)Nc2cn(CC(C)C)c(=O)c3ccccc23)c1	31*	nt	nt
[N-]=[N+]=c1c(=O)ccc2c(=O)c3ccccc3c(=O)c1=2	82*	-45	-3
CC12C=CC(CO)(O1)C1C(=O)N(c3ccc(Br)cc3)C(=O)C12 (centres undefined)	104	-17	101*
CCn1cc2c(n1)-c1c(oc(C(=O)NCc3cccnc3)c1C)CC2	96	-5	80
O=C(O)C1CC(c2ccccc2)=NO1 (centres undefined)	101	26	-1
CCn1c(CSc2ccc(OC)cc2)nc2cc(S(=O)(=O)N3CCCCC3)ccc21	102	-5	6
O=C(Cn1c(SCCOc2ccccc2)nc2ccccc21)N1CCOCC1	81*	nt	nt
O=C(COn1nnc2ccc(Cl)cc21)Nc1ccccc1	nt	1	-9
COc1ccccc1NC(=O)C(C)Sc1nnc(N)s1 (centres undefined)	110	0	21
CO[C@@H]1[C@H](OC(N)=O)C(O)[C@H](Oc2ccc3c(O)c(NC(=O)c4ccc(O)c(CC=C(C)C)c4)c(=O)oc3c2C)OC1(C)C (some centres undefined)	101*	-7	-4
COc1ccc(NC(=O)c2ccco2)cc1NC(=O)c1ccc(C)c(C)c1	104	nt	nt
CSC1=C(C#N)C2(CCCCC2)C2=C(CCC2)N1	96	0	nt
COc1ccc(-c2sccc2C(C)C(=O)O)cc1 (centres undefined)	105	27*	6
SMILES	Polio RdRp inh	Mtb MenB inh	Mtb MbtI inh
NC(=O)CN1C(=O)CCS(=O)(=O)c2ccccc21	101	-8	8
COc1ccc(OCC(=O)Sc2ccc(Cl)cc2)cc1	81*	-20	nt
Cn1c(=S)[nH]c2cc(S(N)(=O)=O)ccc21	90*	-9	67
O=C1OCCC1Sc1ncnc2c1cnn2-c1ccccc1 (centres undefined)	104	-7	-7
[O-][n+]1onc2c3nsnc3c(Br)cc21	99	13	-4
O=C1CC/C(=C\C(=S)N2CCOCC2)N1	105	-17	35
CCCc1n[nH]c(=S)s1	87*	-5	89*
Cc1ccc(CNC(=O)CN2NS(=O)(=O)c3ccccc3C2=O)cc1	100	-8	91*
Cc1ccc(OCCOc2ncnc3sccc23)cc1	101	8	-5
O=C(O)CCCN=C1NC2(CCCC2)Cc2ccccc21	108	-17	nt
CCN(CC)c1nc2n(c(=S)n1)CCS2	102	30*	-2
Cc1cccc(NC(=O)c2oc3ccccc3c2NC(=O)Cc2coc3c(C)c(C)ccc23)c1	119	nt	nt
O=C(O)Cc1ccc2ccccc2c1Br	104	nt	-5
Cc1c(C(=O)CSc2ncc(C#N)c(N)n2)c2ccccc2n1C	102	30*	nt
O=C(Cn1c(SCc2ccccc2F)nc2cccnc21)Nc1ccc(F)c(Cl)c1	109	nt	nt
O=C1c2ccccc2C(=O)C1(O)N1CCOCC1	34*	19	2
Cc1ccc2c(c1)C1CN(C)CCC1N2C(=O)/C=C/c1ccccc1 (centres undefined)	99	nt	0
CCOc1ccc(-n2c(O)c(C=NCCCN3CCOCC3)c3ccccc3c2=O)cc1	104	-8	-14
COc1ccc(NC(=O)c2nc(S(C)(=O)=O)ncc2N(Cc2ccc(C)cc2)Cc2ccco2)cc1Cl	114	nt	nt
Cc1ccc(Nc2nc(Nc3ccc(C)cc3)nc(Sc3ncn[nH]3)n2)cc1	103	-11	nt
COC(=O)c1c(-c2cccs2)csc1NC(=O)c1cc(OC)c(OC)c(OC)c1	73*	nt	nt
Cn1c(SCC(=O)c2ccc(O)cc2O)nc2sccc2c1=O	103	-6	-8
CCN(CC)C(=O)NC1CCCCCC1	100	-13	-12
